Data from PubChem BioAssay AID743269 (The Scripps Research Institute Molecular Screening Center, 2014).
Out of some 370,000 compounds screened, about 2,400 (0.65%) were called active. The sample holds actives, similar compounds and a random draw of the others, so the mix is not that of the screen. Values without a mark were called inactive.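 How the source made its calls: active means inhibition above the screen-wide mean plus 3 SD (cut at about 13% in these data); inactive means the rest.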

system: HIV-1 integrase (with human LEDGF/p75); assay: blockers of LEDGF/p75-dependent integrase strand transfer – biochemical, TR-FRET, high throughput, primary screen (AID 743269); details: TR-FRET IN-LEDGF/p75 DNA integration, Eu/Cy5; at 3.7 µM; hits give high values;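 further: signal is the Cy5 over europium emission ratio at 671 and 618 nm; 0% = plate median of compound wells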

| Structure (SMILES) | inhibition |
| --- | --- |
| O=C1C=CC(=O)N1c1ccc(N2CCCCC2)cc1 | 14.3% (active) |
| COC(=O)C1=C(C)N(C)C(=O)NC1c1ccc([N+](=O)[O-])o1 (stereo unspecified) | 46.5% (active) |
| COc1ccc(CN(CCN2CCOCC2)C(=O)c2ccc(C)cc2)cc1OC | -0.71% |
| O=C(NCCc1c[nH]c2ccccc12)OCc1cn(-c2c(F)cccc2F)nn1 | 4.42% |
| Cc1ccc(S(=O)(=O)N(C)C)cc1NC(=O)COC(=O)C1COc2ccccc2O1 (stereo unspecified) | 1.74% |
| C=CCN1C(=O)[C@@H](CC(=O)NCCCCc2ccccc2)[C@]2(C(=O)OCC)CCCCC/C=C/12 | -2.38% |
| COC(=O)[C@@]12CCCCC3=C1N(CCC3)C(=O)[C@H]2CC(=O)NCc1cccc2ccccc12 | 0.3% |
| CCOC(=O)CN1C(=O)C(O)(CC(=O)c2ccccn2)c2ccccc21 (stereo unspecified) | 3.17% |
| CCCCOCCCNC(=O)C[C@H]1C[C@@]2(C(=O)OC)C(=C[C@H](C(C)(C)C)O[C@@H]2C)N(CCc2ccc(OC)c(OC)c2)C1=O | 2.16% |
| O=C(c1c[nH]c2ccccc12)N1CCC(Oc2cccnc2)CC1 | 8.82% |
| CN[C@H]1C[C@H]2c3cc(N4CCOCC4)ccc3CCN2C[C@H]1[C@H](C)O | 3.07% |
| COc1ccc(C(=O)/C=C/c2ccc(-c3ccccc3)cc2)cc1CSCC(=O)O | 13.5% (active) |
| COCCNC(=O)c1cc2c(Br)ccc(Br)c2nc1N | -5.17% |
| Cc1ccc(/C=C/C(=O)Nc2ccc([N+](=O)[O-])c(NC(=O)/C=C/c3ccc(C)o3)c2)o1 | 24.3% (active) |
| COc1ccc([N+](=O)[O-])cc1NC(=O)COC(=O)/C=C/c1ccco1 | -5.28% |
| O=C(CN1CCC(NC(=O)NCc2ccccc2)CC1)Nc1ccc2c(c1)OCCO2 | 0.58% |
| Cc1ccc(-n2c(COc3ccccc3)nnc2SCC(=O)Nc2ccc3c(c2)OCCO3)cc1 | -2.45% |
| Clc1cc(NC2CCCCC2)ncn1 | 21.7% (active) |
| CSc1ccc(C=Nn2c(-c3ccc(F)cc3)n[nH]c2=S)cc1 | 1.18% |

| Structure (SMILES) | inhibition |
| --- | --- |
| CCOC(=O)[C@]12CCCC3=C1N(CCC3)C(=O)[C@@H](CC(=O)NCc1cccs1)C2 | -1.84% |
| C=CC1=C(C(=O)O)N2C(=O)[C@@H](NC(=O)/C(=N\OCC(=O)O)c3csc(N)n3)[C@H]2SC1 | 19.9% (active) |
| O=C(OCCOc1ccccc1F)c1cc(S(=O)(=O)N2CCOCC2)ccc1F | 13.4% (active) |
| CCn1c(=O)n2n(c1=O)[C@@]1(C=C3CCCC[C@H]32)N=C(NC(=O)c2ccccc2)N(Cc2ccccc2)[C@H]1Cc1ccccc1 | 2.19% |
| CCCC[C@H](C(=O)N(CC)c1ccccc1)[C@@H](O)c1ccc2ccccc2c1 | -3.33% |
| O=C(O)Cn1c(Cc2ccccc2)nc2ccccc21 | -1.98% |
| COC(=O)c1cccc(Cn2ccc3ccc(-c4ccc5ccn(C(=O)c6ccccc6C)c5c4)cc32)c1 | 1.28% |
| c1ccc(C2=Nc3cccc4cccc(c34)N2)cc1 | 15.3% (active) |
| Cc1ccc(NC(=O)c2cc(C)nn2-c2ccccc2)c(C)c1 | -1.51% |
| CCCn1c(C)cc(/C=C(\C#N)C(=O)OCC(=O)Nc2cc(OC)c(OC)c(OC)c2)c1C | 4.46% |
| C[C@H](NC(=O)c1ccccc1Cl)C(=O)OCC(=O)N1CCN(c2ccccc2)CC1 | 1.43% |
| Cc1ccc(C)c(NC(=O)CCS(=O)(=O)c2ccccc2)c1 | 1.44% |
| O=C(NCc1ccccn1)c1cnc2sccn2c1=O | 3.23% |
| CCCCCCCCNS(=O)(=O)/C=C/c1cc(C)ccc1CNC(=O)OC(C)(C)C | -0.25% |
| Cc1ccc(S(=O)(=O)N2CCN(C)CC2)cc1C(=O)NC1CCCCC1 | 2.41% |
| O=C(NCCCn1ccnc1)c1cc(-c2ccccc2)on1 | 1.32% |
| Cc1ccccc1CN1CCCCC(NC(=O)Nc2ccccc2F)C1=O (stereo unspecified) | -1.11% |
| CC(c1ccc(N)cc1)c1cn(C)c2ccccc12 (stereo unspecified) | -3.68% |
| COc1cc(NC(=O)C2CCCN(S(=O)(=O)c3ccc(C(C)(C)C)cc3)C2)cc(OC)c1 (stereo unspecified) | 2.62% |

| Structure (SMILES) | inhibition |
| --- | --- |
| CCOc1ccc(CN2CCN(Cc3ccc(C)o3)CC2CCO)cc1 (stereo unspecified) | -3.16% |
| CCOCCOC(=O)C1=C(C)N(C)C(=O)NC1c1ccccc1F (stereo unspecified) | -1.24% |
| C=C1c2c(Cl)ccc(O)c2C(O)=C2C(=O)[C@]3(O)C(O)=C(C(N)=O)C(=O)[C@@H](N(C)C)[C@@H]3[C@@H](O)C12 (stereo partly specified) | 68% (active) |
| COc1ccc(-n2c(COc3ccc(C)cc3)nnc2SCC(=O)Nc2ccc(Oc3ccccc3)cc2)cc1 | -0.53% |
| CCN(CC)C(=O)CC[C@H]1CC[C@]2(CCCN(Cc3ccc(Cl)cc3)C2)O1 | 3.81% |
| CCN(CC)C(=O)CC[C@@H]1CC[C@]2(CCCN(S(=O)(=O)C3CCCCC3)C2)O1 | -3.12% |
| CCOC(=O)[C@]12CCCCC/C=C\1N(Cc1ccc(OC)cc1)C(=O)[C@H]2CC(=O)N1CCOCC1 | -1.27% |
| N#CCC[C@H]1CC[C@]2(CCCN(Cc3ccc(Cl)cc3)C2)O1 | 0.5% |
| Cc1ccc(Cc2cnc(N)s2)o1 | 31.2% (active) |
| CC(C)(C)OC(=O)NCCc1ccccc1/C=C/S(=O)(=O)NCc1ccc(F)cc1 | -1.63% |
| COC(=O)c1cc(S(=O)(=O)N2CCN(C(=O)C3CCCO3)CC2)cn1C (stereo unspecified) | 8.59% |
| CCOC(=O)c1c(C)[nH]c2c1-c1ccccc1C(=O)C2=O | 35% (active) |
| CC(CCN1CCC(C(O)(c2ccccc2)c2ccccc2)CC1)Oc1ccc(C(F)(F)F)cc1 (stereo unspecified) | -3.25% |
| Cc1c(C#N)c(NC(=O)c2ccccc2)n(Cc2ccccc2)c1C | 0.96% |
| C[C@H](C(=O)N(C)c1ccccc1)[C@@H](O)c1ccc2ccccc2c1 | -3.07% |
| O=C(COC(=O)Cc1ccc(Br)cc1)Nc1ccc(N2CCOCC2)cc1 | -6.57% |
| CC(C)C(C#CC1CC1)N(Cc1ccc2c(c1)OCO2)C(N)=NC(=O)/C=C/c1cccc(C(F)(F)F)c1 (stereo unspecified) | -0.12% |
| Cc1ccccc1NCC(=O)N/N=C\c1ccc([N+](=O)[O-])s1 | 19.6% (active) |
